{"source": "paper PMC5540273", "about": "(PLoS ONE, 2017);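 also: KINOMEscan kinase panel screen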", "data": [{"system": "EIF2AK1", "settings": "concentration: 1 μM, replicates: in singlicate; n = 1", "units": {"%Inh": "%"}, "values": [{"compound": "COc1ccc(C2=C(Nc3cccc(O)c3)C(=O)NC2=O)cc1", "note": "[SB-390766]", "%Inh": 5}, {"compound": "COc1ccc(NC(=O)c2ccoc2)cc1-c1ccc(C(=O)NCC2CC2)cc1", "note": "[GW810437]", "%Inh": 0}, {"compound": "Cc1nn2c(=O)cc(N3CCO[C@H](C)C3)nc2n1Cc1cccc(Cl)c1Cl", "note": "[GSK2373693]", "%Inh": 1}, {"compound": "Cl.O=C(Nc1ccc(Oc2ccc3[nH]c(NC(=O)c4ccco4)nc3c2)cc1)Nc1cc(C(F)(F)F)ccc1F", "note": "[GW683134]", "%Inh": 4}, {"compound": "O=C(O)C(F)(F)F.O=c1[nH]ccc2nc(N[C@@H]3CCNC3)nc(Nc3ccc4c(c3)S(=O)(=O)CC4)c12", "note": "[GSK2181306]", "%Inh": 4}, {"compound": "O=C(Nc1n[nH]c2cc(-c3cccs3)ccc12)C1CC1", "note": "[SB-731284]", "%Inh": 7}, {"compound": "CNc1nccc(-c2ccc3c(N)n[nH]c3c2)n1", "note": "[GSK2206003]", "%Inh": 0}, {"compound": "COc1cccc(NC(=O)NCCNc2ccnc(Nc3ccc(F)cc3)n2)c1", "note": "[GSK1379879]", "%Inh": 0}, {"compound": "CN(c1ccc2c(c1)nc(NCc1ccccc1)n2C)c1ccnc(Nc2ccc(CS(C)(=O)=O)cc2)n1.Cl", "note": "[GW811603]", "%Inh": 0}, {"compound": "Cc1ccc(O)cc1Nc1ccnc2cc(-c3ccc(CN4CCCCC4)o3)ccc12", "note": "[GW557777]", "%Inh": 0}, {"compound": "Cc1cccc(Nc2nc(N[C@H]3CCCC[C@H]3N)ncc2C(N)=O)c1.Cl", "note": "[GSK986310]", "%Inh": 22}, {"compound": "c1ccc(Oc2ccc(Nc3ccnc4cc(-c5ccc(CN6CCCCC6)o5)ccc34)cc2)nc1", "note": "[GW567143]", "%Inh": 0}, {"compound": "CC(C)c1nc(-c2ccc(F)c(NS(=O)(=O)c3c(F)cccc3F)c2)c(-c2ccnc(Nc3ccc(N4CCOCC4)nc3)n2)s1", "note": "[GSK1804250]", "%Inh": 67}]}]}
